Data on 14 compounds can be found in PubChem BioAssay (NCI).

Compounds without any hit were thinned out: in the full panel of roughly 83,000, 20% have a hit.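 48-hour exposure, single concentration, 96-well plates; percent growth endpoint where 0 means no net growth. Active: below 10.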 Unmarked numbers belong to inactive results. Activity calls are given as the source filed them.

Some test systems named below: NCI-H23 lung; NCI-H226 lung; NCI-H322M lung; HOP-62 NSCLC; NCI-H460 lung; HOP-92 NSCLC; NCI-H522 lung; A549/ATCC NSCLC; 786-0 renal; COLO 205 colon.
What all share (test): NCI-60 one-dose screen, 48 h (100 = growth as untreated, 0 = no growth, -100 = all killed)
Conditions in all cases: 10 µM unless noted

In the case of `Oc1ccc(Nc2ncnc3c2sc2ncccc23)cc1`, the growth in the test on NCI-H23 lung was 11.2%; with NCI-H226 lung, 42.6%; in the test with NCI-H322M lung, 47%; in the test with HOP-62 NSCLC, 9.02% (active); in the test with NCI-H460 lung it was 9.18% (active); in the test with HOP-92 NSCLC, 28.5%. Besides, the growth was 33.6% in the test with NCI-H522 lung, 26.9% with A549/ATCC NSCLC, 12.5% with 786-0 renal and 36% with COLO 205 colon.
Consider `COc1ccc(C(=O)c2c(N)nc3n2CCCC3)cc1OC`, for which the growth in the test with NCI-H23 lung was 109%; in the test with NCI-H226 lung, 96.9%; in the test on NCI-H322M lung it was 96.2%; with HOP-62 NSCLC, 102%; in the test with NCI-H460 lung it was 105%; with HOP-92 NSCLC, 118%. In addition, the growth with NCI-H522 lung is 81.7%; in the test with A549/ATCC NSCLC, 102%; in the test with 786-0 renal it was 100%; in the test on COLO 205 colon it was 107%.
In the case of `O=C(CCCCCCc1nc2ccc(Br)cc2[nH]1)NO`, the growth was -25.6% (active) in the test with NCI-H23 lung; 19.3% in the test on NCI-H226 lung; 4.52% (active) with NCI-H322M lung; 12.5% in the test on HOP-62 NSCLC; -25.6% (active) in the test with NCI-H460 lung; -21.7% (active) with HOP-92 NSCLC. For the same compound, the growth in the test with NCI-H522 lung is -16% (active); in the test with A549/ATCC NSCLC, 7.55% (active); with 786-0 renal, -4.46% (active); in the test with COLO 205 colon it was -98.5% (active).
Turning to `c1ccc2c(c1)cnc1ccccc12`, the growth in the test with NCI-H23 lung was 102%; with NCI-H226 lung it was 111%; with NCI-H322M lung, 103%; with HOP-62 NSCLC, 102%; in the test on NCI-H460 lung, 110%; in the test with HOP-92 NSCLC it was 99.5%. Besides, the growth was 81.6% in the test on NCI-H522 lung, 93.7% in the test on A549/ATCC NSCLC, 92.6% in the test on 786-0 renal and 129% with COLO 205 colon.
Take `O=C(c1ccc(C(F)(F)F)c(Cl)c1)N(Cc1ccc(Cl)cc1)c1ccc(-c2cc(C(F)(F)F)[nH]n2)c(O)c1`: the growth in the test with NCI-H23 lung was 6.5% (active); with NCI-H226 lung it was -5.3% (active); with NCI-H322M lung it was 14.4%; in the test on HOP-62 NSCLC it was -4.7% (active); in the test with NCI-H460 lung, 6.77% (active); in the test with HOP-92 NSCLC, -15.6% (active). For the same compound, the growth with NCI-H522 lung is -1.27% (active); in the test with A549/ATCC NSCLC, 12.8%; in the test with 786-0 renal it was 3.06% (active); in the test with COLO 205 colon, -73.8% (active).
`Cc1nc([C@H]2CC[C@H]3[C@@H]4CCC5=CC(=O)CC[C@]5(C)[C@H]4CC[C@]23C)cs1`: the growth with NCI-H23 lung is 49.9%; with NCI-H226 lung, 76.9%; in the test on NCI-H322M lung it was 116%; in the test with HOP-62 NSCLC it was 104%; in the test on NCI-H460 lung, 41.5%; with HOP-92 NSCLC, 85%. The growth in the test with NCI-H522 lung is 22%; with A549/ATCC NSCLC, 63.3%; with 786-0 renal it was 62.7%; in the test with COLO 205 colon it was 97.5%.
As to `C/C(=N\NC(=S)N1CCCCC1)c1ccccn1`, the growth was 30.8% in the test with NCI-H23 lung; 7.07% (active) with NCI-H226 lung; 4.53% (active) in the test with NCI-H322M lung; 21% in the test on HOP-62 NSCLC; -23.9% (active) in the test on NCI-H460 lung; -1.04% (active) in the test on HOP-92 NSCLC. Besides, the growth was 11.5% with NCI-H522 lung, 9.13% (active) with A549/ATCC NSCLC, 15.5% with 786-0 renal and -14% (active) in the test on COLO 205 colon.
With `CN(CCO)c1ccc(N2Cc3ccccc3OC3=C2C(=O)c2c(O)ccc(O)c2C3=O)cn1`, the growth was -66.5% (active) with NCI-H23 lung; 0.236% (active) in the test on NCI-H226 lung; -0.583% (active) with NCI-H322M lung; -46.3% (active) in the test with HOP-62 NSCLC; -51.2% (active) in the test with NCI-H460 lung; -71.9% (active) in the test with HOP-92 NSCLC. Besides, the growth in the test with NCI-H522 lung was -49.8% (active); with A549/ATCC NSCLC, -18.9% (active); with 786-0 renal, -91.2% (active); with COLO 205 colon, -81.8% (active).
As for `CNC(=O)c1ccccc1Sc1ccc2c(/C=C/c3ccccn3)n[nH]c2c1`, the growth with NCI-H23 lung is 47.5%; in the test on NCI-H226 lung, 20.9%; in the test with NCI-H322M lung it was 34.9%; in the test with HOP-62 NSCLC, 24.3%; in the test with NCI-H460 lung, 20.2%; in the test with HOP-92 NSCLC it was 9.47% (active). In addition, the growth was 24.2% in the test on NCI-H522 lung, 28.6% in the test with A549/ATCC NSCLC, 44% with 786-0 renal and 3.49% (active) in the test on COLO 205 colon.
As for `CC(=O)[C@H]1CC[C@H]2[C@@H]3CC[C@H]4CC=CC[C@]4(C)[C@H]3CC[C@]12C`, the growth in the test on NCI-H23 lung was 96.8%; in the test with NCI-H226 lung it was 92.9%; in the test on NCI-H322M lung, 95.2%; with HOP-62 NSCLC it was 109%; in the test on NCI-H460 lung, 104%; with HOP-92 NSCLC it was 101%. For the same compound, the growth in the test on NCI-H522 lung is 40%; in the test on A549/ATCC NSCLC, 84%; with 786-0 renal, 91.7%; in the test on COLO 205 colon, 106%.
`CCOC(=O)NNc1cccc(Cl)c1`: the growth in the test on NCI-H23 lung is 93.8%; with NCI-H226 lung it was 84.7%; in the test on NCI-H322M lung, 104%; in the test with HOP-62 NSCLC, 103%; in the test on NCI-H460 lung, 103%; in the test with HOP-92 NSCLC, 87.5%. Further, the growth is 96.6% in the test with NCI-H522 lung, 107% in the test with A549/ATCC NSCLC, 112% in the test on 786-0 renal and 123% with COLO 205 colon.
Take `CCN(CC)CCNc1c(C)cc(CO)c(Cl)c1C`: the growth in the test on NCI-H23 lung is 102%; in the test with NCI-H226 lung it was -23.6% (active); in the test with NCI-H322M lung, 110%; in the test with HOP-62 NSCLC, 113%; in the test with NCI-H460 lung, 98.9%; in the test on HOP-92 NSCLC, 109%. Also, the growth with NCI-H522 lung was 104%; in the test on A549/ATCC NSCLC, 84.5%; in the test on 786-0 renal, 103%; in the test with COLO 205 colon it was 85.2%.
Consider `CCOC(=O)Nc1ccc2nc(-c3cscn3)[nH]c2c1`, for which the growth in the test on NCI-H23 lung is 71.6%; in the test on NCI-H226 lung it was 63.5%; in the test with NCI-H322M lung it was 63.1%; with HOP-62 NSCLC, 54.1%; in the test with NCI-H460 lung, 21.7%; with HOP-92 NSCLC, 114%. Besides, the growth with NCI-H522 lung is 43.7%; in the test on A549/ATCC NSCLC, 45%; in the test on 786-0 renal, 67.7%; in the test on COLO 205 colon it was 29%.
With `CCOC(=O)C(Nc1ccccc1)C(=O)OCC`, the growth in the test on NCI-H23 lung was 108%; in the test with NCI-H226 lung, 99.6%; in the test with NCI-H322M lung it was 88.1%; in the test with HOP-62 NSCLC, 101%; with NCI-H460 lung, 115%; in the test on HOP-92 NSCLC it was 72.9%. For the same compound, the growth with NCI-H522 lung was 102%; with A549/ATCC NSCLC, 100%; with 786-0 renal, 110%; with COLO 205 colon, 119%.
